PostGolgi ctrl – inhibits growth of the yeast control strain; efflux-deficient yeast background strain, growth absorbance A615, 16 h; inhibition, % at 10 µM; 98,000 compounds, 5% hits; AID 738
hDAT+cocaine – modulates human dopamine transporter uptake under cocaine. Q01959. LLC-PK1 hDAT cells, [14C]-dopamine uptake with cocaine IC80; actives deviate in either direction. B-score at 10 µM. 110,000 compounds, 1.3% hits;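 active = Z score or B-score, a plate-position-corrected score, falls beyond the plate's 99.7% confidence bounds, in either direction; inactive = both scores lie inside the 99.7% bounds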
Cav3 T inh – human Cav3.2 channel inhibition, primary screen; O95180; 100,000 compounds, 4% hits; Cav3.2-expressing cells, Fluo-4 calcium fluorescence FDSS; active compounds read low; AID 449739; B-score at 10 µM;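 active = single-dose well whose peak fluorescence ratio is a statistical outlier from its plate by either plate-standardised score or position-corrected B-score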
TNAP act DEA – activates human TNAP at intermediate phosphate acceptor concentration. P05186. purified TNAP, CDP-star luminescence, 100 mM DEA, 30 min; active compounds read high; scale: 0 levamisole-inhibited, 1 vehicle-only enzyme. activation factor at 20 µM. 64,000 tested, under 10 active. AID 813;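 active = activation factor of at least 2 at 20 µM, relative to controls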
PostGolgi yeast – growth inhibition of a yeast mutant, post-Golgi transport screen | post-Golgi transport phenotypic cell assay | inhibition, % at 10 µM | 98,000 compounds, 0.9% hits;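 also: yeast cells grown in 1536-well plates; yeast grown about 18 h at 30C before absorbance read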
Smad3 inh – inhibitors of human Smad3 transcription factor binding; AID 630; P84022; 88,000 compounds, 0.29% hits; inhibition, % at 25 µM; TR-FRET Smad3/Dy647-FoxH1 peptide binding, europium anti-His;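 active = compounds that reduce the energy-transfer binding signal between the protein and its labelled peptide by more than half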
Numbers stand for hits. Hits are enriched below; roughly 8.7% of the tested compounds scored in any of these assays. Rule as the data show it, unless noted: active = inhibition above about 30%; inactive = the rest.

Results for O=[N+]([O-])c1ccc2c(N=Nc3ccc4ccccc4c3O)c(O)cc(S(=O)(=O)O)c2c1 ?
Smad3 inh: 72

Results for CC12CC(NC(=O)N1c1cccc(C(=O)NCc3ccccc3)c1)c1ccccc1O2 (stereo not given) ?
PostGolgi ctrl: inactive; PostGolgi yeast: inactive

Results for N#C/C(=N\Nc1ccccc1Cl)C(=O)c1ccccc1 ?
PostGolgi ctrl: 48; PostGolgi yeast: inactive

What do the screens show for `COCCNC(=O)CC(NS(=O)(=O)c1ccc(C)cc1)c1ccco1` (stereo not given)?
PostGolgi ctrl: inactive; hDAT+cocaine: inactive; TNAP act DEA: inactive; PostGolgi yeast: inactive; Smad3 inh: inactive

What do the screens show for `CCOc1cc(S(=O)(=O)Nc2cc(C)cc(C)c2)ccc1Cl`?
PostGolgi ctrl: 39.0; hDAT+cocaine: inactive; Cav3 T inh: inactive; PostGolgi yeast: inactive; Smad3 inh: inactive

How did CC(C)c1nc2oc3c(NCC4CCCO4)ncnc3c2c2c1COC(C)(C)C2 (stereo not given) do in these assays?
PostGolgi ctrl: 34.5; hDAT+cocaine: inactive; TNAP act DEA: inactive; PostGolgi yeast: inactive; Smad3 inh: inactive

Results for COc1ccc2cc3cc(C(=O)NCCN4CCc5ccccc5C4)oc3nc2c1 ?
PostGolgi ctrl: 66; hDAT+cocaine: inactive; Cav3 T inh: inactive; TNAP act DEA: inactive; PostGolgi yeast: inactive; Smad3 inh: inactive

What do the screens show for `O=S(=O)(c1ccc(Br)s1)N1CCc2ccccc2C1`?
hDAT+cocaine: inactive; Cav3 T inh: inactive

Results for COc1ccc(-n2c(CSc3nc(C)cc(C)n3)nnc2SCC(=O)Nc2nccs2)cc1 ?
PostGolgi ctrl: inactive; hDAT+cocaine: inactive; Cav3 T inh: inactive; TNAP act DEA: inactive; PostGolgi yeast: inactive; Smad3 inh: inactive

Results for CCNc1sc(C(=O)c2cccs2)c(N)c1-c1nc2ccccc2s1 ?
PostGolgi ctrl: 36; hDAT+cocaine: inactive; Cav3 T inh: inactive; TNAP act DEA: inactive; PostGolgi yeast: inactive; Smad3 inh: inactive

How did CC(C)(C)OC(=O)NCCCC1=CC2=CC(=O)C(C)(OC(=O)C3CCCC3)C(=O)C2=CO1 (stereo not given) do in these assays?
hDAT+cocaine: inactive; Cav3 T inh: inactive

What do the screens show for `CN(/C(=N\S(=O)(=O)c1ccccc1)C(F)(F)F)c1ccccc1`?
PostGolgi ctrl: inactive; hDAT+cocaine: inactive; PostGolgi yeast: inactive

How did COc1cccc(C(=O)N2CCCC(c3nc(-c4cccs4)no3)C2)c1 (stereo not given) do in these assays?
PostGolgi ctrl: inactive; hDAT+cocaine: inactive; Cav3 T inh: inactive; TNAP act DEA: inactive; PostGolgi yeast: inactive; Smad3 inh: inactive

Results for CCOC(=O)N1CCC(=C2c3ccc(Cl)cc3CCc3cccnc32)CC1 ?
hDAT+cocaine: inactive; Cav3 T inh: -4.7; TNAP act DEA: inactive; Smad3 inh: inactive

Results for CN(C(=S)NC1=CCS(=O)(=O)C1)C1CCCCC1 ?
PostGolgi ctrl: inactive; hDAT+cocaine: inactive; Cav3 T inh: inactive; PostGolgi yeast: inactive; Smad3 inh: inactive

How did O=C(NCc1cccnc1)/C(=C/c1ccc(-c2ccc(Cl)cc2)o1)S(=O)(=O)c1ccccc1 do in these assays?
PostGolgi ctrl: inactive; hDAT+cocaine: inactive; Cav3 T inh: inactive; PostGolgi yeast: inactive

How did C[C@@H]1C=C[C@](Cc2ccccc2)(C(=O)NCCc2c[nH]c3ccccc23)N1C(=O)c1ccccc1 do in these assays?
hDAT+cocaine: inactive; Cav3 T inh: inactive

What do the screens show for `Cc1c(Cl)c([N+](=O)[O-])nn1CC(=O)NC12CC3CC(CC(C3)C1)C2`?
PostGolgi ctrl: inactive; hDAT+cocaine: inactive; Cav3 T inh: -3.8; PostGolgi yeast: inactive

What do the screens show for `COC(=O)c1ccc(-c2nc3cc(Cl)c(N)cc3s2)cc1`?
PostGolgi ctrl: inactive; hDAT+cocaine: inactive; Cav3 T inh: inactive; PostGolgi yeast: inactive

How did Cn1c(=O)oc2cc(S(=O)(=O)Nc3cccc(C(=O)O)c3)ccc21 do in these assays?
PostGolgi ctrl: inactive; hDAT+cocaine: inactive; Cav3 T inh: inactive; TNAP act DEA: inactive; PostGolgi yeast: inactive; Smad3 inh: inactive

How did CC(=O)N1CCN(C(=S)c2ccc(-c3ccc(Cl)cc3)o2)CC1 do in these assays?
PostGolgi ctrl: inactive; hDAT+cocaine: inactive; Cav3 T inh: inactive; PostGolgi yeast: inactive

How did COc1ccc(-c2nc(CSCC(=O)NCc3ccco3)c(C)o2)cc1 do in these assays?
PostGolgi ctrl: inactive; hDAT+cocaine: inactive; Cav3 T inh: inactive; TNAP act DEA: inactive; PostGolgi yeast: inactive

Results for CCOc1ccc(CC(=O)NCc2ccc3c(c2)cc(C)n3C)cc1 ?
hDAT+cocaine: inactive; Cav3 T inh: -8.15

Results for O=S(=O)(NC1CCN(Cc2ccccc2)CC1)c1cccc(S(=O)(=O)N2CCOCC2)c1 ?
PostGolgi ctrl: inactive; hDAT+cocaine: inactive; Cav3 T inh: inactive; TNAP act DEA: inactive; PostGolgi yeast: inactive; Smad3 inh: inactive

Results for CCOC(=O)c1c(CN2CCOCC2)n(-c2ccccc2)c2cc(Br)c(OC)cc12 ?
PostGolgi ctrl: 54; hDAT+cocaine: inactive; Cav3 T inh: inactive; PostGolgi yeast: inactive; Smad3 inh: inactive

What do the screens show for `COc1ccc(C)cc1S(=O)(=O)Nc1cccc(Cl)c1`?
PostGolgi ctrl: 43.4; hDAT+cocaine: inactive; Cav3 T inh: inactive; TNAP act DEA: inactive; PostGolgi yeast: inactive; Smad3 inh: inactive

Results for O=C(c1sc2ccccc2c1Cl)N(Cc1ccccc1Cl)C1CCS(=O)(=O)C1 (stereo not given) ?
PostGolgi ctrl: 31; hDAT+cocaine: inactive; Cav3 T inh: inactive; PostGolgi yeast: inactive; Smad3 inh: inactive

How did CC(C)C(C(=O)Nc1sc2c(c1C#N)CCCCC2)N1C(=O)c2ccccc2C1=O (stereo not given) do in these assays?
PostGolgi ctrl: inactive; hDAT+cocaine: inactive; Cav3 T inh: -8.7; PostGolgi yeast: inactive

Results for CCCCC1(C)NC(=O)c2c(C)sc(C(=O)OCC)c2N1 (stereo not given) ?
PostGolgi ctrl: inactive; hDAT+cocaine: inactive; Cav3 T inh: inactive; PostGolgi yeast: inactive; Smad3 inh: inactive

What do the screens show for `COc1ccc(C(=O)c2ccc(Cl)cc2Cl)cc1`?
PostGolgi ctrl: inactive; hDAT+cocaine: inactive; Cav3 T inh: inactive; PostGolgi yeast: inactive; Smad3 inh: inactive

Results for Cc1ccc(C)c(NS(=O)(=O)c2cc(C(=O)N3CCc4ccccc4C3)ccc2Cl)c1 ?
PostGolgi ctrl: 71; hDAT+cocaine: inactive; Cav3 T inh: inactive; PostGolgi yeast: 104

Results for O=C1c2oc3ccccc3c(=O)c2C(c2cccnc2)N1CCCN1CCOCC1 (stereo not given) ?
PostGolgi ctrl: inactive; hDAT+cocaine: inactive; Cav3 T inh: inactive; TNAP act DEA: inactive; PostGolgi yeast: inactive; Smad3 inh: inactive

What do the screens show for `N#C/C(=N\Nc1cccc(Cl)c1)C(=O)c1ccccc1`?
PostGolgi ctrl: 84; hDAT+cocaine: inactive; Cav3 T inh: -9.2; PostGolgi yeast: inactive

How did O=[N+]([O-])c1ccccc1N=Nc1c(O)[nH]c2ccc(S(=O)(=O)O)cc12 do in these assays?
Smad3 inh: 63

Screens from PubChem.
